# In PubChem BioAssay:
# Test: probe aCHRDL2 binding to arrayed compounds – biochemical, biotinylated probe, 635/667 nm fluorescence, primary screen (AID 1100)
# Conditions: small-molecule microarray, higher = more signal
row,SMILES,composite z-score
1,COc1ccc([Si](C)(C)[C@@H]2[C@@H](CCO)O[C@]3(C(=O)N(Cc4ccc(N5C(=O)c6ccccc6Oc6ccccc65)cc4)c4ccccc43)[C@H]2C)cc1,0.543
2,O=C1O[C@@H](c2ccccc2)[C@@H](c2ccccc2)N2[C@@H](c3ccc(O)cc3)[C@]3(C(=O)Nc4ccc(C#CC5(O)CCCCCC5)cc43)[C@@H](C(=O)N3CCN(c4ncccn4)CC3)[C@H]12,-0.127
3,COCCCNC(=O)[C@@]1(C)c2ccccc2C(=O)N(c2ccc(C)cn2)[C@H]1c1ccc(CO)cc1,-0.75
4,COc1ccc([Si](C)(C)[C@H]2[C@H](CCO)O[C@@]3(C(=O)N(Cc4cccc(N5CCOC5=O)c4)c4ccccc43)[C@@H]2C)cc1,-0.339
5,O=C(N1CCOCC1)[C@@]1(CCS(=O)(=O)c2ccccc2)COC(c2ccc(OCCCO)cc2)=N1,0.691
6,COCCOC(=O)N1C(=O)[C@@]2(c3cc(C#Cc4ccc(OC)cc4)ccc31)[C@H](C(N)=O)[C@H]1C(=O)O[C@H](c3ccccc3)[C@H](c3ccccc3)N1[C@@H]2c1ccc(OCCO)cc1,-0.13
7,C=C[C@H](C)[C@H](OC(=O)Nc1ccc(SC)cc1)c1ccc(O)c2ccccc12,-0.121
8,C=C(CCCC)/C(=C/C[C@H](OC(=O)c1ccncc1)c1ccc(CO)o1)c1cc(C(=O)OC)ccc1OC,-0.125
9,CN1C(=O)C2C=CC(C(O)c3cccc4ccccc34)N(NC(=O)OC(C)(C)C)C2C1=O (stereo not given),1.43
10,COc1cc2c(cc1OC)CN(C(=O)[C@@H]1[C@H]3C(=O)O[C@H](c4ccccc4)[C@H](c4ccccc4)N3[C@H](c3ccc(OCCO)cc3)[C@@]13C(=O)Nc1ccc(C#CCCO)cc13)CC2,0.772
